Records with an inconclusive call do not appear. Active and inactive are the calls of the source. The calls were made as follows, unless noted: active = hit-call score of the fitted dose curve at least 0.9, where 1 is the maximum; inactive = score below 0.9.
Tests used:
[1] = read-out: Nuclear factor erythroid 2-related factor 2 (Homo sapiens) (UniProt Q16236); assay: LTEA_HepaRG_NFE2L2: Life Technologies and Expression Analysis (LTEA) Assay for Nuclear factor erythroid 2-related factor 2 (NFE2L2) Transcription Factor using HepaRG (AID 2283527); conditions: mRNA level, 48 h; actives raise or lower the signal
How it was run: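 Differentiated human HepaRG cells, serum-free induction medium, exposed 48 h in duplicate to eight half-log concentrations up to 100 uM in 0.5% DMSO. NFE2L2 mRNA by Fluidigm TaqMan qRT-PCR, normalised to ACTB, GAPDH, POLR2A; bidirectional change versus DMSO.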

[2] = read-out: succinate dehydrogenase complex iron sulfur subunit B (SDHB), SDHB (gene 6390); assay: LTEA_HepaRG_SDHB: Life Technologies and Expression Analysis (LTEA) Assay for succinate dehydrogenase complex iron sulfur subunit B (SDHB) using HepaRG (AID 2283528); conditions: mRNA level, 48 h; actives raise or lower the signal
How it was run: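 Readout is SDHB transcript level by qRT-PCR, normalised to three housekeeping genes and fitted bidirectionally against 0.5% DMSO vehicle. Human HepaRG cells were treated for 48 h at up to 100 uM.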

[3] = read-out: Signal transducer and activator of transcription 3 (Homo sapiens) (UniProt P40763); assay: LTEA_HepaRG_STAT3: Life Technologies and Expression Analysis (LTEA) Assay for Signal transducer and activator of transcription (STAT3) using HepaRG (AID 2283529); conditions: mRNA level, 48 h; actives raise or lower the signal
How it was run: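 Differentiated HepaRG cells, serum-free induction medium, dosed 48 h in duplicate, 8 half-log concentrations from 100 uM in 0.5% DMSO. STAT3 mRNA by qRT-PCR, normalised to ACTB, GAPDH, POLR2A; bidirectional fit versus DMSO.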

[4] = read-out: solute carrier (SLCO1B1), SLCO1B1 (gene 10599); assay: LTEA_HepaRG_SLCO1B1: Life Technologies and Expression Analysis (LTEA) Assay for solute carrier (SLCO1B1) using HepaRG (AID 2283530); conditions: mRNA level, 48 h; actives raise or lower the signal
How it was run: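 Gain or loss of SLCO1B1 mRNA is fitted against the 0.5% DMSO vehicle in human HepaRG liver cells treated 48 h at up to 100 uM in half-log steps. Expression comes from qRT-PCR normalized to endogenous controls.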

[5] = read-out: sulfotransferase 2A1 (SULT2A1), SULT2A1 (gene 6822); assay: LTEA_HepaRG_SULT2A1: Life Technologies and Expression Analysis (LTEA) Assay for sulfotransferase 2A1 (SULT2A1) using HepaRG (AID 2283531); conditions: mRNA level, 48 h; actives raise or lower the signal
How it was run: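 Cells were plated and cultured 48 h, switched to serum-free induction medium, then dosed in duplicate for 48 h (8 concentrations, max 100 uM). RNA was isolated and SULT2A1 expression measured by qRT-PCR; gain or loss of signal fitted relative to DMSO.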

[6] = read-out: Transforming Growth Factor (TGFA), TGFA (gene 7039); assay: LTEA_HepaRG_TGFA: Life Technologies and Expression Analysis (LTEA) Assay for Transforming Growth Factor (TGFA) using HepaRG (AID 2283532); conditions: mRNA level, 48 h; actives raise or lower the signal
How it was run: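 Differentiated HepaRG cells exposed 48 hours in serum-free induction medium, 0.5% DMSO vehicle, 8-point half-log series from 100 uM, in duplicate. TGFA mRNA by TaqMan qRT-PCR, normalised to ACTB, GAPDH, POLR2A; bidirectional fit versus DMSO.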

[7] = read-out: Transforming Growth Factor (TGFB1), TGFB1 (gene 7040); assay: LTEA_HepaRG_TGFB1: Life Technologies and Expression Analysis (LTEA) Assay for Transforming Growth Factor (TGFB1) Transporter using HepaRG (AID 2283533); conditions: mRNA level, 48 h; actives raise or lower the signal
How it was run: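 Expression change of TGFB1 in human HepaRG cells is measured after a 48 h chemical exposure, up to 100 uM in 0.5% DMSO vehicle. Curves are fitted in both directions relative to the DMSO baseline.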

TIMP1, TIMP1 (gene 7076) = assay: LTEA_HepaRG_TIMP1: Life Technologies and Expression Analysis (LTEA) Assay for TIMP1 using HepaRG (AID 2283534); conditions: mRNA level, 48 h; actives raise or lower the signal
How it was run: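 We dosed human liver HepaRG cultures for 48 hours with up to 100 uM test chemical and measured TIMP1 expression by qRT-PCR. Activity in either direction is fitted relative to the 0.5% DMSO vehicle.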

[8] = read-out: Tumor necrosis factor receptor 1 (TNFRSF1A), TNFRSF1A (gene 7132); assay: LTEA_HepaRG_TNFRSF1A: Life Technologies and Expression Analysis (LTEA) Assay for Tumor necrosis factor receptor 1 (TNFRSF1A) using HepaRG (AID 2283535); conditions: mRNA level, 48 h; actives raise or lower the signal
How it was run: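 Expression of TNFRSF1A in human HepaRG liver cells was measured by qRT-PCR 48 h after chemical dosing (maximum 100 uM). Bidirectional curve fitting used 0.5% DMSO as baseline.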

[9] = read-out: Thyroid Hormone Responsive (THRSP), THRSP (gene 7069); assay: LTEA_HepaRG_THRSP: Life Technologies and Expression Analysis (LTEA) Assay for Thyroid Hormone Responsive (THRSP) using HepaRG (AID 2283536); conditions: mRNA level, 48 h; actives raise or lower the signal
How it was run: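 Differentiated HepaRG cells treated 48 h in serum-free induction medium with 8 half-log concentrations up to 100 uM (0.5% DMSO), duplicates. THRSP mRNA by TaqMan qRT-PCR normalised to ACTB, GAPDH, POLR2A; bidirectional fit versus DMSO.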

[10] = read-out: Cellular tumor antigen p53 (Homo sapiens) (UniProt P04637); assay: LTEA_HepaRG_TP53: Life Technologies and Expression Analysis (LTEA) Assay for Tumor Protein P53 (TP53) using HepaRG (AID 2283537); conditions: mRNA level, 48 h; actives raise or lower the signal
How it was run: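 Read-out is TP53 transcript level by microfluidic qRT-PCR, normalised to three housekeeping genes and fitted bidirectionally against DMSO. Human HepaRG cells received compounds for 48 h, highest concentration 100 uM.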

[11] = read-out: UDP glucuronosyltransferase (UGT1A1), UGT1A1 (gene 54658); assay: LTEA_HepaRG_UGT1A1: Life Technologies and Expression Analysis (LTEA) Assay for UDP glucuronosyltransferase (UGT1A1) using HepaRG (AID 2283538); conditions: mRNA level, 48 h; actives raise or lower the signal
How it was run: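 Readout is UGT1A1 transcript level by qRT-PCR, normalized to three housekeeping genes, after 48 h chemical treatment of HepaRG cells. Concentrations ran from 100 uM down in half-log steps with 0.5% DMSO, and gain or loss relative to DMSO was fitted.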

[12] = read-out: UDP glucuronosyltransferase (UGT1A6), UGT1A6 (gene 54578); assay: LTEA_HepaRG_UGT1A6: Life Technologies and Expression Analysis (LTEA) Assay for UDP glucuronosyltransferase (UGT1A6) using HepaRG (AID 2283539); conditions: mRNA level, 48 h; actives raise or lower the signal
How it was run: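 Endpoint is UGT1A6 transcript induction or loss in a human liver cell line, quantified by TaqMan qRT-PCR 48 h after dosing. Concentrations ran from 100 uM downward in half-log steps in 0.5% DMSO; activity was fitted in both directions versus vehicle.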

[13] = read-out: X-box binding protein 1 (XBP1), XBP1 (gene 7494); assay: LTEA_HepaRG_XBP1: Life Technologies and Expression Analysis (LTEA) Assay for X-box binding protein 1 (XBP1) using HepaRG (AID 2283540); conditions: mRNA level, 48 h; actives raise or lower the signal
How it was run: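 Human HepaRG monolayers receive test chemical for 48 h across an eight-point half-log series starting at 100 uM. XBP1 mRNA gain or loss is scored against DMSO by qRT-PCR.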

[14] = biological target: Cellular tumor antigen p53 (Homo sapiens) (UniProt P04637); assay: TOX21_p53_BLA_p2_ratio: Tox21 HCT-116 p53 Agonism Beta-lactamase Assay, Ratio, Phase 2 (AID 2283592; active = hit-call score of the fitted dose curve at least 0.9, where 1 is the maximum)
How it was run: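 An inducible beta-lactamase reporter in HCT116 cells signals p53 pathway activation. After 16 h chemical exposure at 37C, cells load CCF4-AM substrate for 2 h at room temperature; activity is the cleaved/uncleaved emission ratio relative to DMSO.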

[15] = biological target: Cellular tumor antigen p53 (Homo sapiens) (UniProt P04637); assay: TOX21_p53_BLA_p3_ratio: Tox21 HCT-116 p53 Agonism Beta-lactamase Assay, Ratio, Phase 3 (AID 2283596; active = hit-call score of the fitted dose curve at least 0.9, where 1 is the maximum)
How it was run: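 HCT116 p53-bla cells (4000/well) given compound in DMSO (217-fold dilution) after 5 h, incubated 16 h at 37C. CCF4-AM substrate 2 h at room temperature; 460/530 nm emission ratio, gain fitted against DMSO.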

[16] = LTEA_HepaRG_LDH_cytotoxicity: Cytotoxicity Assessment in the Life Technologies and Expression Analysis (LTEA) Assay (AID 2283563; active = hit-call score of the fitted dose curve at least 0.9, where 1 is the maximum;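 as to AC50: LDH activity released into spent culture medium as a marker of cell death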)
How it was run: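 Human HepaRG hepatic cells are treated with test chemicals for 48 h at up to 100 uM in 0.5% DMSO. Cytotoxicity is scored from medium LDH against the vehicle control.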

[17] = TOX21_p53_BLA_p2_viability: Viability Assessment in the Tox21 HCT-116 p53 Agonism Beta-lactamase Assay, Phase 2 (AID 2283591; active = hit-call score of the fitted dose curve at least 0.9, where 1 is the maximum;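 also: compound exposure lasted 16 h at 37 °C; actives lower the ATP signal meaning cytotoxicity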)
How it was run: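 HCT116 p53-bla cells, 4000/well, dosed after 5 h plating (217-fold dilution of DMSO stocks) and incubated 16 h at 37C. Viability taken as cellular ATP by CellTiter-Glo luminescence after 30 min RT; signal loss marks cytotoxicity.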

[18] = TOX21_p53_BLA_p3_viability: Viability Assessment in the Tox21 HCT-116 p53 Agonism Beta-lactamase Assay, Phase 3 (AID 2283593; active = hit-call score of the fitted dose curve at least 0.9, where 1 is the maximum;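 also: cells exposed to compound for 16 h before reading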)
How it was run: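 HCT116 cells, 4000/well, dosed 5 h after plating by pin transfer (217-fold dilution from DMSO stock) and incubated 16 h at 37C, 5% CO2. Viability read as ATP luminescence with CellTiter-Glo after 30 min at room temperature.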

Measured: AC50

Chain of Nuclear factor erythroid 2-related factor 2 (Homo sapiens) (Q16236 whole entry, looked up): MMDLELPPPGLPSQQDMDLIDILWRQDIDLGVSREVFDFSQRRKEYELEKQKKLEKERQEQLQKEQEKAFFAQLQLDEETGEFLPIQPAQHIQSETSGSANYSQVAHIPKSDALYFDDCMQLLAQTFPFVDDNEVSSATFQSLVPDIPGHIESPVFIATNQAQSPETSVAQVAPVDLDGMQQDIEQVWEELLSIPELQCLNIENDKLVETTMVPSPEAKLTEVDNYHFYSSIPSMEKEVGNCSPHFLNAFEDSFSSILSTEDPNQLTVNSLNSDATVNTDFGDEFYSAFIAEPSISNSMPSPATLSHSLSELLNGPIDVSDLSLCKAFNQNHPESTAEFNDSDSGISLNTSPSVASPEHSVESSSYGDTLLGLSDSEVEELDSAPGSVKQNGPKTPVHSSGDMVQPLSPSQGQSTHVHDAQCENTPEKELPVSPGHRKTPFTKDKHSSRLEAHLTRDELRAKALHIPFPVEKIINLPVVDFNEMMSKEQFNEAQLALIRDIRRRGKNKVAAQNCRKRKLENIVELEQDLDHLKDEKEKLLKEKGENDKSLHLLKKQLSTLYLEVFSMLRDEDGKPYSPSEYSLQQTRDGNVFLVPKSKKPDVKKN
Chain of Cellular tumor antigen p53 (Homo sapiens) (P04637 whole entry, looked up): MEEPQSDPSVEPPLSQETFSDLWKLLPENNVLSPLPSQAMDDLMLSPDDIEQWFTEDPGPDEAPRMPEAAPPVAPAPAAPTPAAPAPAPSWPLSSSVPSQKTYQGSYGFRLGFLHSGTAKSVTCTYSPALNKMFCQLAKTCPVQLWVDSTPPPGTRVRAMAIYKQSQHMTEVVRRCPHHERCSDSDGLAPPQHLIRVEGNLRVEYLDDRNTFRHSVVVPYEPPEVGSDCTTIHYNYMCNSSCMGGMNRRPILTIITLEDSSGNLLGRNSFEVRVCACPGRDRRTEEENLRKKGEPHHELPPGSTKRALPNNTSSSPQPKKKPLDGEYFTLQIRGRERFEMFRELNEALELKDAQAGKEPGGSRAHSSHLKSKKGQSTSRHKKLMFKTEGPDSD
Chain of Signal transducer and activator of transcription 3 (Homo sapiens) (P40763 whole entry, looked up): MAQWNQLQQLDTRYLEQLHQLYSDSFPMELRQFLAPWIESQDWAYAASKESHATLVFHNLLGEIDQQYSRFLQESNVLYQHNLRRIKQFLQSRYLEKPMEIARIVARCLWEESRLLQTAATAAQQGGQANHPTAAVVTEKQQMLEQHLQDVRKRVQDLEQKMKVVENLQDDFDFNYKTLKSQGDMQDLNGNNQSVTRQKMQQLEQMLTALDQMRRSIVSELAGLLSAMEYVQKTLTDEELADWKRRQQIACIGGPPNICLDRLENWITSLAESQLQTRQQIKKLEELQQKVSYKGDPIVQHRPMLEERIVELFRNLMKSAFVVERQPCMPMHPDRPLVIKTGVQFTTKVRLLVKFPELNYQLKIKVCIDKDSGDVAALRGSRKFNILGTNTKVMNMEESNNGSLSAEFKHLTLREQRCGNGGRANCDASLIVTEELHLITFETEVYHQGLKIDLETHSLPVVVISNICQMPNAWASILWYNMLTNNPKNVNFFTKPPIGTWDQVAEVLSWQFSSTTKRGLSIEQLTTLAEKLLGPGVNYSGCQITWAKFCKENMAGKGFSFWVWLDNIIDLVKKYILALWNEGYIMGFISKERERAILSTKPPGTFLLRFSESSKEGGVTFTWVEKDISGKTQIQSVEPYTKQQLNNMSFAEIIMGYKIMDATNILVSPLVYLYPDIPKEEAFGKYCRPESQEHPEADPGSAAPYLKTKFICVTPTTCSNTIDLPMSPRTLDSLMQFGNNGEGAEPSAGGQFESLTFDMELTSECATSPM

CSc1nc(NC(C)C)nc(NC(C)C)n1
active: [4] 50 µM | [5] 84.9 µM | [9] 76.7 µM | [11] 2.47 µM | [13] 50 µM
not listed: [16] | [17] | [18]
inactive: all other assays above

CC[C@H](C)[C@H]1O[C@]2(C=C[C@@H]1C)C[C@@H]1C[C@@H](C/C=C(\C)[C@@H](O[C@H]3C[C@H](OC)[C@@H](O[C@H]4C[C@H](OC)[C@@H](NC)[C@H](C)O4)[C@H](C)O3)[C@@H](C)/C=C/C=C3\CO[C@@H]4[C@H](O)C(C)=C[C@@H](C(=O)O1)[C@]34O)O2
inactive: [1] | [2] | [6] | [7] | TIMP1, TIMP1 (gene 7076) | [9]
active: [3] 11.9 µM | [4] 19.9 µM | [5] 26.3 µM | [8] 12 µM | [10] 86.7 µM | [11] 12.7 µM | [12] 12.5 µM | [13] 12.8 µM | [16] 18.2 µM | [17] 13.5 µM | [14] 59.1 µM | [18] 14.4 µM | [15] 54.1 µM

C[N+]1(C)CCCCC1
not listed: [2] | [17] | [18]
inactive: all other assays above

Cc1cc(C2CC2)nc(Nc2ccccc2)n1
active: [9] 50 µM | [11] 50 µM | [16] 73.7 µM | [17] 62.2 µM
not listed: [7]
inactive: all other assays above

COP(=O)(OC)C(O)C(Cl)(Cl)Cl (stereo not given)
active: TIMP1, TIMP1 (gene 7076) 70.2 nM | [8] 0.109 µM | [11] 0.0534 µM | [12] 0.103 µM
not listed: [7] | [13] | [16]
inactive: all other assays above

O=C(O)c1cc(Oc2ccc(C(F)(F)F)cc2Cl)ccc1[N+](=O)[O-]
active: [5] 50 µM | [11] 22.7 µM
not listed: [7] | [10] | [14] | [15] | [17] | [18]
inactive: all other assays above

CNc1cnn(-c2cccc(C(F)(F)F)c2)c(=O)c1Cl
active: [1] 9.92 µM | [11] 16.1 µM
not listed: [13] | [17]
inactive: all other assays above
